Pf growth 96h: P. falciparum growth inhibition at 96 hour, primary screen for plastid delayed-death inhibitors; P. falciparum luciferase reporter growth, 96 h; Potency, µM (titrated, usually from 28.7 µM), inactives show at the highest dose activity change, negative = inhibition, most hits filed as inhibitors; 320,000 tested, 6.9% active; further: on the % scale 0 is the no-effect control and ±100 the full control effect
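96 h incubation, 37 C, 5% CO2, of luciferase-reporter P. falciparum-infected RBCs (2% hematocrit, 0.05% parasitemia final) with test compounds; endpoint luminescence.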
SARS PLpro yeast: SARS-CoV PLP inhibition in yeast; 330,000 tested, 0.19% active; S. cerevisiae expressing SARS-CoV PLpro, growth rescue; Potency, µM (top dose mostly 32.9 µM), for the others: at the top dose activity, positive = growth rescue, hits mostly activators; calls by dose curve; further: 0% is about no effect; nearly all actives have a fitted effect of over 55% in size
Sm TGR inh: inhibitors of Schistosoma mansoni thioredoxin glutathione reductase; Q962Y6; purified TGR, DTNB reduction, TNB absorbance 405 nm; Potency, µM (highest dose often 114 µM), without a hit: top-dose activity change, negative = inhibition, actives largely listed as inhibitors; 360,000 tested, 3% active; AID 485364; further: on the % scale 0 is the no-effect control and ±100 the full control effect; nearly all actives have a fitted effect of over 60% in size
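First, TGR (20 nM dispensed) and NADPH were mixed with compound. Second, a 15 min room-temperature incubation followed. Third, further NADPH and then DTNB were added to start the reaction. Finally, TNB absorbance was monitored kinetically.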
Pf growth 48h: inhibits P. falciparum growth in the first generation, 48 h. P. falciparum luciferase growth in erythrocytes, 48 h. Potency, µM (highest dose often 28.7 µM), inactives show top-dose activity change, negative = inhibition, actives largely listed as inhibitors. 310,000 tested, 5.9% active. AID 504832; further: on the % scale 0 is the no-effect control and ±100 the full control effect
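Luciferase-expressing parasites in RBCs, 2% Hct / 0.1% parasitemia final; RPMI 1640 + 0.5% Albumax; 37 C, 5% CO2, one generation; luminescence read-out, lower signal = inhibition.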
* marks the source's active call; other numbers are inactive results; ? = inconclusive; / = not tested or not shown; [ ] = remark or other dose. An excerpt weighted towards active compounds, which were near 12% of everything screened. Unless noted, the call rests on the fitted dose curve; in most records, active means well fitted curve in the direction sought with a large enough effect; inconclusive means small, poorly fitted or top-dose-only effect, or another doubt; inactive means no such curve, though single readings can be large; an effect the other way counts as inactive or inconclusive. Potency means the concentration at half of the fitted maximal effect.

SMILES	Pf growth 96h	SARS PLpro yeast	Sm TGR inh	Pf growth 48h
Cn1nnc2c(NCc3c(F)cccc3F)ncnc21	/	/	0%	/
O=c1c(Cc2ccc(F)cc2)c(O)ccn1Cc1cccc(Cl)c1	13µM*	8%	0%	12µM*
Cc1ccc(S(=O)(=O)N2c3cc(C)ccc3OCC2C(C)(C)C)cc1 (stereo not drawn)	?	-31%	6%	13µM*
COc1ccccc1N1CCN(C(=O)c2cccc(S(=O)(=O)N3CCCCCC3)c2)CC1	?	-10%	-12%	13µM*
CCN(CC)S(=O)(=O)c1ccc(C(C)NCC(=O)Nc2ccccc2C(=O)NC2CC2)cc1 (stereo not drawn)	?	-1%	-15%	10µM*
Cc1ccc(-c2ccc(C(=O)Nc3ccccc3)o2)c2ccccc12	?	-16%	35µM*	-9%
Cc1ccc2c(c1)-c1c(cnn1CC(=O)N1CCN(c3ccccc3F)CC1)CO2	/	/	13%	/
CCC(=O)N1CCc2cc(S(=O)(=O)NCCC(=O)Nc3ccc(OC)c(OC)c3)ccc21	/	/	2%	/
CC(NC(=O)Nc1ccc([N+](=O)[O-])cc1)C(c1cccs1)N1CCCC1 (stereo not drawn)	9.3µM*	-22%	?	?
COc1ccccc1-c1csc(N2CCC(C(N)=O)CC2)n1	?	/	/	12µM*
CCNCCC(CCC(C)C)c1ccc2c(c1)OCO2 (stereo not drawn)	2.9µM*	-1%	2%	?
CCOc1ccc2[nH]c(=O)c(CN(Cc3cccs3)C(CC)c3nnnn3C(C)(C)CC)cc2c1 (stereo not drawn)	/	2%	-1%	0.93µM*
COc1ccc(CN2CCN(CCCc3ccccc3)C(CCO)C2)c(OC)c1 (stereo not drawn)	?	2%	2%	-25%
Cc1c(C#N)c(NC(=O)CCl)n(Cc2cccs2)c1C	3.3µM*	-1%	4µM*	10µM*
CCOC(=O)C1(CC2CC2)CCN(Cc2ccc(C(=O)OC)cc2)CC1	-19%	1%	3%[57.1 µM]	9.3µM*
O=C(CN1C(=O)NC2(CCOc3ccccc32)C1=O)NCC(F)(F)F (stereo not drawn)	30%	0%	3%	17%
CCOc1ccc(NC(=O)c2c(NCc3ccc(C)o3)sc3c2CCC(C)C3)cc1 (stereo not drawn)	/	/	25µM*	/
Cn1c(CNC(=O)CNC(=O)c2ccccc2)cc(=O)n(C)c1=O	17%	-3%	2%	21%
CCNC(=O)N1CCN(CCCC(c2ccc(F)cc2)c2ccc(F)cc2)CC1	1.7µM*	/	-14%	1.5µM*
COC(=O)CC(=O)CSc1nc(C)cc(C)c1C#N	8.3µM*	-1%	-10%	21%
COc1cc(CNCCSc2nnnn2C)ccc1OCc1ccc(C)cc1	/	/	-2%	/
CSc1nc(C)c2cc(C)oc2n1	0.37µM*	3%	2%	16%
CCOC(=O)CN1C(c2ccc(O)cc2)Nc2ccc(Br)cc2C1c1ccccc1 (stereo not drawn)	3.3µM*	-38%	-2%	?
Clc1ccc(COc2ccccc2CNCc2cccnc2)cc1	4.7µM*	5%	7%	/
COc1cccc(N2CCN(Cc3cc(=O)oc4cc(C)ccc34)CC2)c1	/	/	7%	/
SMILES	Pf growth 96h	SARS PLpro yeast	Sm TGR inh	Pf growth 48h
COc1ccc(S(=O)(=O)N2CCCCCC2)cc1C(=O)Nc1ccccn1	?	-2%	-2%	-15%
CC(=O)Nc1ccc(NS(=O)(=O)c2cc(-c3cnc(C4CC4)o3)ccc2C)cc1	-2%	3%	-11%	?
CCC(=O)N1CCC2(CC1)Oc1ccc(F)cc1C(=O)C21CC(c2cccnc2)=NO1 (stereo not drawn)	27%	1%	-33%	48%
Cc1ccc2c(c1)C1CCCC3C1N2CC(=O)N3Cc1ccccc1 (stereo not drawn)	5%	2%	50µM*	/
CC(C)CC(COCc1cccc(Cl)c1)N1CCN(C(=O)c2cccc(C(F)(F)F)c2)CCC1=O (stereo not drawn)	10µM*	0%	-3%	?
COc1ccc(NC(=O)Cc2nnc(SCC(=O)Nc3nccs3)n2C)cc1	3.3µM*	-6%	3%	11%
COc1ccccc1Nc1nc(-c2sc(NC(=O)c3ccc([N+](=O)[O-])cc3)nc2C)cs1	?	9%	11%	?
Cc1cccc(CSc2nnc([C@@H]3CCCN3C(=O)OC(C)(C)C)o2)c1	?	0%	11%	?
CCn1cc(SCC(=O)NC2CCCC2)c2ccccc21	?	-3%	8%	7.4µM*
CC(=O)c1cccc(NC2c3ccccc3C(=O)N2Cc2ccco2)c1 (stereo not drawn)	0%	-1%	?	13%
CSCC[C@H](NC(=O)[C@@H]1Cc2c([nH]c3ccccc23)C2c3ccccc3C(=O)N21)C(=O)NCC1CCCO1 (stereo partly drawn)	9.3µM*	2%	-4%	?
COC(=O)c1scc(C)c1NC(=O)c1ccccc1F	13%	-2%	9%	7%
CCOc1ccc(NC(=O)CN(C)C(=O)CCC2CCCCC2)cc1OCC	15µM*	-3%	-2%	?
O=C(/C=C/c1cccs1)N1CCC2(CC1)Oc1ccc(F)cc1C(=O)C21CC(c2ccc(Cl)cc2)=NO1 (stereo not drawn)	1.9µM*	1%	11%	9.3µM*
C#CCNC(=O)C1=C[C@H](c2cn(C(C)=O)c3ccccc23)C[C@H](OCc2ccc(CO)cc2)O1	10µM*	0%	?	?
CCCCN(CCCC)C(=O)c1cc(Cl)ccc1[N+](=O)[O-]	12%	-6%	-8%	-20%
CCOC(=O)c1ccc(N2C(=O)c3[nH]nc(-c4ccc(OCC)cc4)c3C2c2cccs2)cc1 (stereo not drawn)	/	/	0%	/
CCOC(=O)C1CCCN(C(=O)c2cc(Cl)ccc2NC(=O)C2=C(C)OCCS2)C1 (stereo not drawn)	1%	0%	8%	13µM*
CN(C(=O)CSc1cn(CC(=O)N2CCCCC2)c2ccccc12)c1ccccc1	/	/	4%	/
CS/C(=C/[N+](=O)[O-])Nc1cccc2c1C(C)CC2(C)C (stereo not drawn)	-54%	-5%	13µM*	?
Cc1ccc(CNC(=O)c2cn(C)c3ccc(S(=O)(=O)N4CCC(C)CC4)cc3c2=O)cc1	/	/	-1%	/
COc1cc(O)oc1C=Nc1ccc(Cl)cc1Cl	64%	-7%	79µM*	?
CCC(O)(c1ccccc1)C(CN1CCOCC1)c1ccccc1 (stereo not drawn)	-25%	-1%	1%	?
CN(c1ccc(C(=O)Nc2ccc(Cl)cn2)cc1)S(=O)(=O)c1ccccc1	-27%	-2%	12%	-13%
CSc1nc(O)c(C(c2ccccc2)c2c(O)nc(SC)[nH]c2=O)c(=O)[nH]1	7%	-1%	7.9µM*	0%
CCCCn1c(=O)[nH]c(=O)c2c1nc(CN(C)Cc1cccc(OC)c1OC)n2CCC	?	0%	1%	10%[0.00184 µM]
Cn1nc(C(=O)NCc2cccc(Cl)c2)c2c1-c1ccccc1SC2	/	/	1%	/
